# Laboratory results from the supplement of paper PMC4466140.
# B1: unnamed (peptide)
# chain: RTRRRPPPPPIPSTQ
# What was measured:
# Experiment in all cases: SPOT peptide array binding signal intensity (averaged, normalized) (arbitrary units (background-subtracted, floor 0; scale differs between SH3 domains)); higher = stronger binding of the SH3 domain to the peptide
# AgAbp1 = molecular target: AgAbp1
# In short: (§1)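 E. coli BL21(DE3) was used to express GST-fused SH3 domains from four yeast species, which were then purified on glutathione Sepharose. These were incubated at 10 μg/ml in TBS-based blocking buffer overnight at 4°C on cellulose membranes carrying synthetic 15-mer peptides, in which cysteines were replaced by serines. Binding signal is the replicate average of normalized, background-subtracted spot intensity, in arbitrary units that differ between domains.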
# AgBbc1 = molecular target: AgBbc1
# In short: as §1
# AgBem1-D1 = molecular target: AgBem1-D1
# In short: as §1
# AgBzz1-D1 = molecular target: AgBzz1-D1
# In short: as §1
# AgBzz1-D2 = molecular target: AgBzz1-D2
# In short: as §1
# AgCyk3 = molecular target: AgCyk3
# In short: as §1
# AgFus1 = molecular target: AgFus1
# In short: as §1
# AgHof1 = molecular target: AgHof1
# In short: as §1
# AgHse1 = molecular target: AgHse1
# In short: as §1
# AgLsb1 = molecular target: AgLsb1
# In short: as §1
# AgLsb4 = molecular target: AgLsb4
# In short: as §1
# AgMyo5 = molecular target: AgMyo5
# In short: as §1
# AgNbp2 = molecular target: AgNbp2
# In short: as §1
# AgRvs167 = molecular target: AgRvs167
# In short: as §1
# AgSho1 = molecular target: AgSho1
# In short: as §1
# AgSla1-D1-D2 = molecular target: AgSla1-D1-D2
# In short: as §1
# AgSla1-D3 = molecular target: AgSla1-D3
# In short: as §1
# CaAbp1-D1 = molecular target: CaAbp1-D1
# In short: as §1
# CaAbp1-D2 = molecular target: CaAbp1-D2
# In short: as §1
# CaBbc1 = molecular target: CaBbc1
# In short: as §1
# CaBem1-D1 = molecular target: CaBem1-D1
# In short: as §1
# CaBzz1-D1 = molecular target: CaBzz1-D1
# In short: as §1
# CaBzz1-D2 = molecular target: CaBzz1-D2
# In short: as §1
# CaCyk3 = molecular target: CaCyk3
# In short: as §1
# CaFus1 = molecular target: CaFus1
# In short: as §1
# CaHof1 = molecular target: CaHof1
# In short: as §1
# CaHse1 = molecular target: CaHse1
# In short: as §1
# CaLsb1 = molecular target: CaLsb1
# In short: as §1
# CaLsb4 = molecular target: CaLsb4
# In short: as §1
# CaMyo5 = molecular target: CaMyo5
# In short: as §1
# CaNbp2 = molecular target: CaNbp2
# In short: as §1
# CaRvs167 = molecular target: CaRvs167
# In short: as §1
# CaRvs167-3 = molecular target: CaRvs167-3
# In short: as §1
# CaSho1 = molecular target: CaSho1
# In short: as §1
# CaSla1-D1-D2 = molecular target: CaSla1-D1-D2
# In short: as §1
# CaSla1-D3 = molecular target: CaSla1-D3
# In short: as §1
# ScAbp1 = molecular target: ScAbp1
# In short: as §1
# ScBbc1 = molecular target: ScBbc1
# In short: as §1
# ScBem1-D1 = molecular target: ScBem1-D1
# In short: as §1
# ScBzz1-D1 = molecular target: ScBzz1-D1
# In short: as §1
# ScBzz1-D2 = molecular target: ScBzz1-D2
# In short: as §1
# ScCyk3 = molecular target: ScCyk3
# In short: as §1
# ScFus1 = molecular target: ScFus1
# In short: as §1
# ScHof1 = molecular target: ScHof1
# In short: as §1
# ScHse1 = molecular target: ScHse1
# In short: as §1
# ScLsb1 = molecular target: ScLsb1
# In short: as §1
# ScLsb2 = molecular target: ScLsb2
# In short: as §1
# ScLsb3 = molecular target: ScLsb3
# In short: as §1
# ScLsb4 = molecular target: ScLsb4
# In short: as §1
# ScMyo3 = molecular target: ScMyo3
# In short: as §1
# ScMyo5 = molecular target: ScMyo5
# In short: as §1
# ScNbp2 = molecular target: ScNbp2
# In short: as §1
# ScPex13 = molecular target: ScPex13
# In short: as §1
# ScRvs167 = molecular target: ScRvs167
# In short: as §1
# ScSho1 = molecular target: ScSho1
# In short: as §1
# ScSla1-D1-D2 = molecular target: ScSla1-D1-D2
# In short: as §1
# ScSla1-D3 = molecular target: ScSla1-D3
# In short: as §1
# SpAbp1-D1 = molecular target: SpAbp1-D1
# In short: as §1
# SpBbc1 = molecular target: SpBbc1
# In short: as §1
# SpBzz1-D1 = molecular target: SpBzz1-D1
# In short: as §1
# SpBzz1-D2 = molecular target: SpBzz1-D2
# In short: as §1
# SpCyk3 = molecular target: SpCyk3
# In short: as §1
# SpHof1 = molecular target: SpHof1
# In short: as §1
# SpHof1-2 = molecular target: SpHof1-2
# In short: as §1
# SpHof1-3 = molecular target: SpHof1-3
# In short: as §1
# SpHse1 = molecular target: SpHse1
# In short: as §1
# SpLsb1 = molecular target: SpLsb1
# In short: as §1
# SpLsb4 = molecular target: SpLsb4
# In short: as §1
# SpMyo1 = molecular target: SpMyo1
# In short: as §1
# SpNbp2 = molecular target: SpNbp2
# In short: as §1
# SpPex13 = molecular target: SpPex13
# In short: as §1
# SpRvs167 = molecular target: SpRvs167
# In short: as §1
# SpSla1-D1-D2 = molecular target: SpSla1-D1-D2
# In short: as §1
# SpSla1-D3 = molecular target: SpSla1-D3
# In short: as §1
binder,measurement,setting,value
B1,SPOT peptide array binding signal intensity,AgAbp1,334
same,SPOT peptide array binding signal intensity,AgBbc1,531
same,SPOT peptide array binding signal intensity,AgBem1-D1,308
same,SPOT peptide array binding signal intensity,AgBzz1-D1,3430
same,SPOT peptide array binding signal intensity,AgBzz1-D2,1460
same,SPOT peptide array binding signal intensity,AgCyk3,2
same,SPOT peptide array binding signal intensity,AgFus1,87
same,SPOT peptide array binding signal intensity,AgHof1,256
same,SPOT peptide array binding signal intensity,AgHse1,91
same,SPOT peptide array binding signal intensity,AgLsb1,370
same,SPOT peptide array binding signal intensity,AgLsb4,136
same,SPOT peptide array binding signal intensity,AgMyo5,339
same,SPOT peptide array binding signal intensity,AgNbp2,2690
same,SPOT peptide array binding signal intensity,AgRvs167,99.3
same,SPOT peptide array binding signal intensity,AgSho1,27
same,SPOT peptide array binding signal intensity,AgSla1-D1-D2,23
same,SPOT peptide array binding signal intensity,AgSla1-D3,735
same,SPOT peptide array binding signal intensity,CaAbp1-D1,748
same,SPOT peptide array binding signal intensity,CaAbp1-D2,1060
same,SPOT peptide array binding signal intensity,CaBbc1,965
same,SPOT peptide array binding signal intensity,CaBem1-D1,124
same,SPOT peptide array binding signal intensity,CaBzz1-D1,7320
same,SPOT peptide array binding signal intensity,CaBzz1-D2,4870
same,SPOT peptide array binding signal intensity,CaCyk3,53.5
same,SPOT peptide array binding signal intensity,CaFus1,452
same,SPOT peptide array binding signal intensity,CaHof1,0.5
same,SPOT peptide array binding signal intensity,CaHse1,21
same,SPOT peptide array binding signal intensity,CaLsb1,1.25
same,SPOT peptide array binding signal intensity,CaLsb4,1170
same,SPOT peptide array binding signal intensity,CaMyo5,19.8
same,SPOT peptide array binding signal intensity,CaNbp2,1440
same,SPOT peptide array binding signal intensity,CaRvs167,111
same,SPOT peptide array binding signal intensity,CaRvs167-3,22.5
same,SPOT peptide array binding signal intensity,CaSho1,98
same,SPOT peptide array binding signal intensity,CaSla1-D1-D2,2100
same,SPOT peptide array binding signal intensity,CaSla1-D3,391
same,SPOT peptide array binding signal intensity,ScAbp1,114
same,SPOT peptide array binding signal intensity,ScBbc1,511
same,SPOT peptide array binding signal intensity,ScBem1-D1,13.5
same,SPOT peptide array binding signal intensity,ScBzz1-D1,1990
same,SPOT peptide array binding signal intensity,ScBzz1-D2,258
same,SPOT peptide array binding signal intensity,ScCyk3,19
same,SPOT peptide array binding signal intensity,ScFus1,40.5
same,SPOT peptide array binding signal intensity,ScHof1,2
same,SPOT peptide array binding signal intensity,ScHse1,473
same,SPOT peptide array binding signal intensity,ScLsb1,492
same,SPOT peptide array binding signal intensity,ScLsb2,559
same,SPOT peptide array binding signal intensity,ScLsb3,2080
same,SPOT peptide array binding signal intensity,ScLsb4,258
same,SPOT peptide array binding signal intensity,ScMyo3,940
same,SPOT peptide array binding signal intensity,ScMyo5,1490
same,SPOT peptide array binding signal intensity,ScNbp2,3190
same,SPOT peptide array binding signal intensity,ScPex13,318
same,SPOT peptide array binding signal intensity,ScRvs167,1430
same,SPOT peptide array binding signal intensity,ScSho1,894
same,SPOT peptide array binding signal intensity,ScSla1-D1-D2,3110
same,SPOT peptide array binding signal intensity,ScSla1-D3,883
same,SPOT peptide array binding signal intensity,SpAbp1-D1,505
same,SPOT peptide array binding signal intensity,SpBbc1,85.8
same,SPOT peptide array binding signal intensity,SpBzz1-D1,4250
same,SPOT peptide array binding signal intensity,SpBzz1-D2,1520
same,SPOT peptide array binding signal intensity,SpCyk3,1
same,SPOT peptide array binding signal intensity,SpHof1,361
same,SPOT peptide array binding signal intensity,SpHof1-2,53.5
same,SPOT peptide array binding signal intensity,SpHof1-3,340
same,SPOT peptide array binding signal intensity,SpHse1,72.2
same,SPOT peptide array binding signal intensity,SpLsb1,370
same,SPOT peptide array binding signal intensity,SpLsb4,1730
same,SPOT peptide array binding signal intensity,SpMyo1,800
same,SPOT peptide array binding signal intensity,SpNbp2,29.5
same,SPOT peptide array binding signal intensity,SpPex13,26.5
same,SPOT peptide array binding signal intensity,SpRvs167,1250
same,SPOT peptide array binding signal intensity,SpSla1-D1-D2,907
same,SPOT peptide array binding signal intensity,SpSla1-D3,2.5
